Laboratory results taken from PubChem BioAssay AID1259245 (Vanderbilt High Throughput Screening Facility, 2017).
The campaign covered roughly 40,000 compounds. About 1,400 (3.5%) were called active.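 The calls were made as follows: active = any of four per-well response measures lying three or more SD from its plate-wide compound average, in either direction; inactive = the rest, inconclusive results apart.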 This excerpt belongs to a sample that is enriched for actives.

Molecular target: Voltage-dependent calcium channel gamma-2 subunit (Mus musculus) + Glutamate receptor 2 (Rattus norvegicus) (UniProt O88602+P19491)
Sequence (O88602 whole entry, looked up): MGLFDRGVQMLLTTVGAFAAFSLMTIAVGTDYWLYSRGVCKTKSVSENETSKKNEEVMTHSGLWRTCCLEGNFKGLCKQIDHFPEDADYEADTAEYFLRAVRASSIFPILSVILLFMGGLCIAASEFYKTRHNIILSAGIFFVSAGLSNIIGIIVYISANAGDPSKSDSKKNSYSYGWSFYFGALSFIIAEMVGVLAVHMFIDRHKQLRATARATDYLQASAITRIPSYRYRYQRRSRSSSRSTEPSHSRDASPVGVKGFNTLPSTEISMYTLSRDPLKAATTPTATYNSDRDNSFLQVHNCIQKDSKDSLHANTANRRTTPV
Sequence (P19491 whole entry, looked up): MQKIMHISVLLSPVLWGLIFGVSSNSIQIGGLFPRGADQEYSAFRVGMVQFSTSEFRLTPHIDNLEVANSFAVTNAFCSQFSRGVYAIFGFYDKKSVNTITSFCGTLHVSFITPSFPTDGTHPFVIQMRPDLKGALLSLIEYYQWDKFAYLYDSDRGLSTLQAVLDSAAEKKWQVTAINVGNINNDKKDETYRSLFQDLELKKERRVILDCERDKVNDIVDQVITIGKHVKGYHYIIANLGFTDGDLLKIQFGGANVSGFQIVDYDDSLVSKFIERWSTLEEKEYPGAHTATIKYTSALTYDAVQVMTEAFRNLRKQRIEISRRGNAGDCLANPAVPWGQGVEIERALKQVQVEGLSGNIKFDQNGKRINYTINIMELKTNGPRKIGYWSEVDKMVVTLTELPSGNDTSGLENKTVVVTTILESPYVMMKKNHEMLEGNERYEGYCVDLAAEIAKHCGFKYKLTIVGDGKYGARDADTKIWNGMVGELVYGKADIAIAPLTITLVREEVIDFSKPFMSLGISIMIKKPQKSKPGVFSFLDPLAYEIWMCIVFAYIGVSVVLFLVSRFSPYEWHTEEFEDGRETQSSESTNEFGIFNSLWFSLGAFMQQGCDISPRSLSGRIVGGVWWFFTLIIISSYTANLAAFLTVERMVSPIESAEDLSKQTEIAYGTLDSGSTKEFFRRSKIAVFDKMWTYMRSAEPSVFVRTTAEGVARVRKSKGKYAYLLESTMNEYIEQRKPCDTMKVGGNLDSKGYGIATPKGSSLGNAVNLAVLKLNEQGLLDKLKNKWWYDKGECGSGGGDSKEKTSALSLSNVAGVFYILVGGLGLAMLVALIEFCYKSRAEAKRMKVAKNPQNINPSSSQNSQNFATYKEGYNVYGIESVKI
Experiment: AMPAR-TARP gamma-2 complex positive or negative modulation – cell-based, membrane potential dye, primary screen (AID 1259245)
Conditions: HEK293 GluA2+stargazin, membrane potential dye (FDSS), glutamate EC50, at 30 µM, hits were called plate by plate, in both directions; compound max-min signal: compound-alone response (agonism); glutamate slope, % of max: measured here: glutamate response slope, % max

| SMILES | compound max-min signal | glutamate response, % of max | glutamate slope, % of max [%] |
| --- | --- | --- | --- |
| Cc1ccc(-c2nc3c(C)cc(C)cc3c(=O)o2)cc1 | 0.127 | 23.3% (inactive) | 45.9 |
| CCOc1ccc(-c2ccc(N3CCN(C(=O)c4ccc5nsnc5c4)CC3)nn2)cc1 | 0.0304 | 15.3% (inactive) | 32.9 |
| CCOC(=O)c1ccc(NC(=O)c2cccnc2)cc1 | 0.0638 | 27.5% (inactive) | 53.7 |
| O=C(Nc1cc(-c2ccco2)nn1-c1nc(-c2ccccc2)cc(=O)[nH]1)c1ccco1 | 0.115 | 35.5% (inactive) | 53.1 |
| O=C(Nc1cccs1)N1CCC(c2nnc(-c3ccc(F)cc3)o2)CC1 | 0.0749 | 44.9% (inactive) | 64.6 |
| O=C(Cc1csc(NC(=O)c2ccc(=O)[nH]c2)n1)NCCC1=CCCCC1 | 0.0625 | 14.3% (inactive) | 44.1 |
| Cc1cc(C(=O)Nc2nc(-c3cccs3)cs2)on1 | 0.0444 | 13.4% (inactive) | 25.9 |
| COc1ccc(CCNC(=O)Nc2c[nH]c3ccccc23)cc1 | 0.127 | 40.6% (inactive) | 64.1 |
| CCCNC(=O)Cn1c(=O)c2c(N3CCN(C(=O)c4ccco4)CC3)c(C)cnc2n(C)c1=O | 0.127 | 48.2% (inactive) | 70 |
| CCOc1ccc(Nc2cc(C)nc3c4c(C)cc(C)nc4nn23)cc1 | 0.205 | 36.4% (inactive) | 58.7 |
| CCNC(=O)CSc1nc(-c2ccccc2)c(NC(=O)CC2CCCC2)s1 | 0.0584 | 31.3% (inactive) | 44.8 |
| Cc1cc(C)c2c(n1)sc1c(=O)n(CC(=O)Nc3ccccc3Br)cnc12 | 0.125 | 47% (inactive) | 70.2 |
| O=C(COc1ccc(Cl)cc1)NCCOc1ccc2nnc(-c3cccc(F)c3)n2n1 | 0.0351 | 38.7% (inactive) | 69.7 |
| COc1ccc2c(=O)c(Oc3ccc(C(=O)Nc4cccnc4)cc3)c(C)oc2c1 | 0.137 | 24.4% (inactive) | 41.6 |
| O=C(Nc1onc2c1CCCC2)c1nc(-c2cnccn2)no1 | 0.128 | 29.1% (inactive) | 62.8 |
| CC(=O)c1ccc(C(=O)Nc2sc3c(c2-c2nc4ccccc4s2)CCN(C)C3)cc1 | 0.226 | 65.6% (active) | 85 |
| COc1ccc(S(=O)(=O)NCC(c2ccc(C)cc2)N2CCN(C)CC2)cc1OC (centres undefined) | 0.0672 | 37.4% (inactive) | 55.5 |
| Cc1cnc2c(c1SCC(=O)O)c(=O)n(C)c(=O)n2C | 0.0266 | 30.3% (inactive) | 58 |
| Cc1ccc(CN2C(=O)NC3(CCN(C(=O)c4ccccc4F)CC3)C2=O)cc1 | 0.0483 | 11.7% (inactive) | 23.5 |
| CN(C)S(=O)(=O)c1ccc(C(=O)Nc2ccc3c(c2)N(C(=O)c2ccco2)CC3)cc1 | 0.176 | 45.9% (inactive) | 62.8 |
| Cc1ccc(F)cc1NC(=O)CSc1ncc(S(=O)(=O)c2ccc(Cl)s2)c(N)n1 | 0.162 | 28.9% (inactive) | 52.4 |
| Cc1nn(C2CCS(=O)(=O)C2)c2nc(-c3ccccc3)cc(C(=O)Nc3ccc(F)cc3F)c12 (centres undefined) | 0.0886 | 43% (inactive) | 54.9 |
| COc1ccc(CC(=O)Nc2ccc3c(c2)N(S(=O)(=O)c2ccccc2)CCC3)cc1 | 0.0777 | 49% (inactive) | 74.3 |
| COc1ccc(-n2nnnc2SC(C)C(=O)Nc2ccccc2Cl)cc1 (centres undefined) | 0.0851 | 29.7% (inactive) | 55.7 |
| CCOCCn1c(=NC(=O)c2cc(C)no2)sc2cc(OC)c(OC)cc21 | 0.187 | 27.5% (active) | 50.7 |

| SMILES | compound max-min signal | glutamate response, % of max | glutamate slope, % of max [%] |
| --- | --- | --- | --- |
| COCCNC(=O)C(=O)Nc1cc(N2CCCS2(=O)=O)ccc1OC | 0.105 | 22.8% (inactive) | 46.1 |
| O=c1oc2ccc(Cl)cc2cc1S(=O)(=O)c1ccccc1F | 0.0854 | 39.3% (inactive) | 60 |
| Cc1ccc2nc(NC(=O)c3ccno3)sc2c1 | 0.16 | 53% (inactive) | 62.5 |
| Cc1cc(S(=O)(=O)NCC(O)c2ccc(C(F)(F)F)cc2)ccc1F (centres undefined) | 0.256 | 28.2% (active) | 41.3 |
| CC(C)c1cc(NCCN2CCOCC2)n2ncc(-c3ccccc3)c2n1 | 0.126 | 34% (inactive) | 54.5 |
| O=S(=O)(c1ccc2c(c1)CCCC2)N1CCN(c2ccc3nncn3n2)CC1 | 0.0592 | 23.2% (inactive) | 46.1 |
| COc1ccc(NC(C)=O)cc1NC(=O)c1ccc(=O)[nH]n1 | 0.159 | 38.5% (active) | 57.1 |
| COc1ccc(C(CNC(=O)c2ccccc2Cl)N2CCOCC2)cc1 (centres undefined) | 0.07 | 35.7% (active) | 45.9 |
| Cc1cccc(C)c1NC(=O)Cn1c(=O)n(C(C)C)c(=O)c2nscc21 | 0.121 | 32.1% (active) | 45.8 |
| COc1ccc(SCC(=O)Nc2sc3c(c2C(N)=O)CCN(C(C)=O)C3)cc1 | 0.106 | 34.1% (inactive) | 58.5 |
| COc1cc([N+](=O)[O-])ccc1NC(=O)c1ccccc1NS(=O)(=O)c1ccccc1 | 0.141 | 22.1% (active) | 34.2 |
| Cc1cccc(Cn2c(=O)c3c(nc4n(-c5ccccc5O)c(C)c(C)n34)n(C)c2=O)c1 | 0.11 | 3.33% (active) | 16.2 |
| COCC(=O)Nn1cnc2c(cnn2C(C)(C)C)c1=O | 0.121 | -2.09% (active) | 5.77 |
| CCc1ccccc1NC(=O)NCCOc1ccc2nnc(-c3cccc(F)c3)n2n1 | 0.131 | 41.1% (active) | 52.3 |
| CC(C)c1ccccc1NC(=O)Cc1csc(NC(=O)c2ccc(=O)[nH]c2)n1 | 0.062 | 20.3% (inactive) | 41.8 |
| COc1cn(CC(=O)Nc2ccc3c(c2)OCO3)c(CSc2nnnn2C)cc1=O | 0.0535 | 23.6% (inactive) | 48.2 |
| O=S(=O)(CCCOc1ccc(F)cc1)NCCCc1ccccc1 | 0.118 | 50.6% (inactive) | 66.1 |
| COc1cccc(-n2nnc3c(N4CCN(C(=O)c5c(OC)cccc5OC)CC4)ncnc32)c1 | 0.0804 | 29.1% (inactive) | 53.7 |
| CC(C)C(=O)Nc1ccc(SCC(=O)c2ccccc2)nn1 | 0.113 | 25.4% (inactive) | 42.3 |
| COc1nn(C)cc1C(=O)NCC(=O)Nc1cccc(C)c1C | 0.067 | -0.69% (active) | 4.95 |
| COc1ccccc1NC(=O)Cn1cc(-c2nnc(-c3ccco3)o2)c2ccccc21 | 0.137 | 42.8% (inactive) | 63.9 |
| COc1ccc(NC(=O)CCc2sc(C)nc2-c2cccs2)cc1OC | 0.123 | 37.8% (inactive) | 60.9 |
| Cc1cc(NC(=O)C(C)Oc2ccccc2)n(-c2nc3c(cnn3-c3ccc(C)c(C)c3)c(=O)[nH]2)n1 (centres undefined) | 0.407 | 19.4% (active) | 19.7 |
| O=C(c1ccc(Cl)s1)N1CCC(c2ccsc2)CC1 | 0.0754 | 43.8% (inactive) | 57 |
| C=CCNC(=O)NC1CCCCC1N1C(=O)CSC1=O (centres undefined) | 0.12 | 10.5% (inactive) | 45.6 |

| SMILES | compound max-min signal | glutamate response, % of max | glutamate slope, % of max [%] |
| --- | --- | --- | --- |
| CN(C)C(CNC(=O)C(=O)Nc1ccc2c(c1)OCCO2)c1cccn1C (centres undefined) | 0.0533 | 30.5% (inactive) | 63.5 |
| CC(Oc1ccccc1)C(=O)N1CCN(c2ncnc3c2nnn3-c2ccc(Cl)cc2)CC1 (centres undefined) | 0.0923 | 46% (inactive) | 58.4 |
| CCOc1ccc(N2CCCn3c2nc2c3c(=O)n(CCN3CCOCC3)c(=O)n2C)cc1 | 0.074 | 10% (inactive) | 27.7 |
| COc1cc2cc(CNc3ccc(C)cc3)c(=O)n(CC(=O)Nc3ccccc3F)c2cc1OC | 0.116 | 25.6% (inactive) | 49.4 |
| Cc1cccc(C(=O)Nc2cccc(N3CCCC3=O)c2)c1 | 0.114 | 45.7% (inactive) | 67.6 |
| O=C(NCCn1ncc2c(N3CCN(c4ccccc4)CC3)ncnc21)c1cccs1 | 0.0478 | 45.6% (inactive) | 68.2 |
| Cc1cc(C)cc(-n2c(SCC#N)nc3cc(C(=O)NC4CCCC4)ccc3c2=O)c1 | 0.127 | 50.2% (inactive) | 72.1 |
| COc1ccc(C)cc1S(=O)(=O)NCC1CCN(C2CCCC2)CC1 | 0.046 | 35.2% (inactive) | 60.4 |
| O=C(NC1CCc2ccccc21)c1nnn(-c2ccc(F)cc2)c1-c1ccncc1 (centres undefined) | 0.0259 | 18.1% (inactive) | 25.4 |
| CCCCc1ccc(-n2c(C)cn3c4c(=O)n(CC(=O)OC)c(=O)n(C)c4nc23)cc1 | 0.103 | 55.1% (inactive) | 73.4 |
| CCOCCn1c(=O)c2c(nc3n2CCCN3c2ccc(Br)cc2)n(C)c1=O | 0.127 | 46.2% (inactive) | 67.4 |
| COc1ccc(OC)c2sc(N(Cc3ccccn3)C(=O)Cc3ccc(S(C)(=O)=O)cc3)nc12 | 0.0642 | 28.9% (inactive) | 45.5 |
| Cc1cc(C)n(CCNC(=O)c2nc(-c3cnccn3)no2)n1 | 0.147 | 48.6% (inactive) | 86.3 |
| COc1ccc(-c2ccc(N3CCN(C(=O)c4ccc(=O)[nH]n4)CC3)nn2)cc1 | 0.0223 | 13.3% (inactive) | 24.1 |
| Cc1nc2ccccn2c1C(=O)NCC(O)(c1ccccc1)C(F)(F)F (centres undefined) | 0.141 | 14.1% (inactive) | 49.7 |
| COc1ccc(C(CNC(=O)c2cc(C)cc(C)c2)N2CCOCC2)cc1 (centres undefined) | 0.0728 | 37.2% (inactive) | 50.1 |
| O=C(NCC1CCN(Cc2ccsc2)CC1)C(=O)Nc1ccon1 | 0.08 | 38.4% (inactive) | 57.1 |
| COC(=O)c1ccc2c(=O)n(Cc3ccc(C(=O)N4CCCCCC4)cc3)c(=S)[nH]c2c1 | 0.108 | 50.5% (inactive) | 81 |
| Cc1nc2ccccn2c1C(=O)Nc1ccc2c(c1)CC(=O)N2C | 0.213 | 46.6% (active) | 65.1 |
| CSc1ccccc1NC(=O)C(=O)NCC(O)(c1ccco1)C1CC1 (centres undefined) | 0.142 | 47.7% (inactive) | 61 |
| COc1ccc(Cl)cc1NC(=O)CC1C(=O)NCCN1C(=S)Nc1ccccc1 (centres undefined) | 0.205 | 26.6% (active) | 35.6 |
| O=S(=O)(/C=C/c1ccccc1)NCC#CCN1CCc2ccccc2C1 | 0.144 | 41.7% (active) | 55.5 |
| COc1ccc(CCNC(=O)Cn2nc(-c3ccccc3OC)ccc2=O)cc1 | 0.0465 | 26.6% (inactive) | 53.9 |
